Holding throughout (experiment): NCI-60 one-dose screen, 48 h (100 = growth as untreated, 0 = no growth, -100 = all killed)
Holding throughout (settings): 10 µM unless noted

Assay [1] has as its system DU-145 prostate.
Assay [2] deals with K-562 leukemia.
In assay [3] the test system is MALME-3M melanoma.
The test system of assay [4] is RXF 393 renal.
Assay [5] concerns SF-268 CNS.
For assay [6], the system named is SF-295 CNS.
Assay [7] relates to SF-539 CNS.
In assay [8] the test system is UACC-257 melanoma.
The subject of assay [9] is M14 melanoma.
Assay [10] concerns HCT-15 colon.
In assay [11] the test system is HT29 colon.
The subject of assay [12] is SNB-75 CNS.
The subject of assay [13] is SNB-19 CNS.
For assay [14], the system named is U251 CNS.
Assay [15] has as its system PC-3 prostate.
For assay [16], the system named is SK-MEL-5 melanoma.
Assay [17] has as its system UACC-62 melanoma.
The test system of assay [18] is LOX IMVI melanoma.
For assay [19], the system named is SK-MEL-28 melanoma.
Assay [20] has as its system MDA-MB-231 breast.

The panel holds about 83,000 compounds, 20% with a hit somewhere; the sample as a whole holds those more often.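 Single-concentration screen, 48 h exposure, 96-well plates. Endpoint: percent growth. Below 10 = active.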 A number with no mark means an inactive call. The source made the active and inactive calls.

`COC(=O)C(Cc1ccccc1)NC(=O)NC(=O)NC(=O)CI` (centres undefined): the growth in assay [1] is 91.2%; in assay [2] it was -18.8% (active); in assay [3], -71% (active); in assay [4], 63.9%; in assay [5], 71.8%; in assay [6] it was 103%. For the same molecule, the growth in assay [7] is 87.7%; in assay [8], 103%; in assay [9] it was 35.2%; in [10], 12%; in assay [11], 50.1%; in assay [12], 98.9%. For the same molecule, the growth is 126% in assay [13]; 101% in [14]; 87.6% in [15]; 89.7% in assay [16]; 6.21% (active) in assay [17]; -78.8% (active) in [18]. Besides, the growth in assay [19] is 51.8%.

Turning to `CN1C(=O)CNC(=O)[C@H](NC(=O)c2nc3ccccc3cc2O)CSSC[C@H]1C(=O)NCCc1nc2ccccc2cc1O`, the growth in assay [1] is 38.6%; in [2], 5.35% (active); in [3] it was 110%; in assay [4] it was 100%; in assay [5], 46.4%; in assay [6] it was 68.3%. The growth in [7] was 94.2%; in assay [8], 79.2%; in assay [9], 6.87% (active); in assay [10] it was 99.7%; in [11], 17.6%; in [12] it was 129%. Moreover, the growth in assay [13] is 87%; in [14], 71.4%; in assay [15], 55.7%; in [16], 38%; in assay [17], 34.9%; in [18] it was -11.5% (active). Further, the growth in assay [19] is 62.8%.

Regarding `CC/C=C\C[C@@H](O)C/C=C1/C(=O)C=C[C@H]1C/C=C\CCCC(=O)OC`, the growth in assay [1] is 28.7%; in assay [2], 2.65% (active); in assay [3] it was 10.4%; in assay [4], -16.8% (active); in assay [5], 0.223% (active); in [6], 80.9%. The growth in [7] is 10.4%; in [8], 56.5%; in [9] it was -1.62% (active); in [10] it was -31.3% (active); in assay [11], -58.5% (active); in assay [12] it was 90.8%. Moreover, the growth in [13] was 33.7%; in assay [14], 8.72% (active); in assay [15], -21.1% (active); in assay [16] it was -82.2% (active); in assay [17], -50.6% (active); in [18] it was -69% (active). Also, the growth in assay [19] is -32.8% (active).

As for `N#CC1=C(N)Oc2c(sc3c(Br)cccc23)C1c1ccc(Br)cc1` (centres undefined), the growth in [1] is 8.77% (active); in assay [2] it was 8.24% (active); in [3], 60%; in assay [4] it was -2.19% (active); in assay [5] it was 33.9%; in assay [6] it was 0.128% (active). Further, the growth in assay [7] is -14.2% (active); in assay [8] it was 41.4%; in assay [9], -0.594% (active); in assay [10], 22.4%; in [12], 15%; in [13], 52.6%. The growth is 14% in [14]; 15.3% in [15]; 15.6% in assay [16]; 21.2% in assay [17]; 21.6% in [18]; 50.6% in assay [19].

`COc1ccc2c(c1)C(C)Cc1c(ncnc1-n1c(C)nc3ccccc31)N2C` (centres undefined): the growth was 24.2% in [1]; 11% in assay [2]; 58.1% in assay [3]; 14.2% in assay [4]; 42.5% in [5]; 6.04% (active) in assay [6]. In addition, the growth in assay [7] is 5.97% (active); in assay [8], 68.3%; in assay [9], 14.5%; in assay [10] it was 22.8%; in assay [11] it was 7.08% (active); in assay [12] it was -4.89% (active). Further, the growth in assay [13] was 32.3%; in [14], 25.6%; in assay [15], 16.2%; in assay [16], 20%; in [17], 23.3%; in assay [18], 25.7%. Further, the growth in assay [19] is 66.4%.

As for `C=CCc1cc(C)ccc1NC(C(=O)NCC(=O)OC)c1ccccc1` (centres undefined), the growth in assay [1] is 112%; in assay [2], 106%; in [3], 105%; in assay [4], 109%; in [5] it was 95%; in assay [6], 92.9%. In addition, the growth in assay [7] is 94.5%; in assay [8], 104%; in [9] it was 96.6%; in assay [10] it was 91.8%; in [11], 98.4%; in assay [12], 88.9%. The growth was 105% in assay [13]; 97.8% in assay [14]; 89.1% in assay [15]; 102% in assay [16]; 95.4% in assay [17]; 103% in [18]. Moreover, the growth in assay [19] was 101%.

Regarding `CC/C=C\C[C@@H]1C/C=C2/C(=O)C=C[C@H]2C/C=C\CCCC(=O)O1`, the growth in [1] is -66.8% (active); in [2] it was -0.441% (active); in assay [3], -41.1% (active); in assay [4], -80.6% (active); in assay [5], -57.6% (active); in assay [6], -18.1% (active). The growth in [7] is -64.3% (active); in assay [8] it was -41.7% (active); in assay [9], -48.8% (active); in [10], -43.5% (active); in [11] it was -72.4% (active); in [12] it was 32.2%. Moreover, the growth in assay [13] was -31.4% (active); in [14] it was -94.2% (active); in assay [15], -37.6% (active); in assay [16] it was -89.3% (active); in assay [17] it was -61.1% (active); in assay [18] it was -77.1% (active). Further, the growth in assay [19] was -75.6% (active).

`CCCCNC(=O)Oc1ccc(/C(=C(\C)c2ccc(Cl)cc2)c2ccc(OCCN(CC)CC)cc2)cc1`: the growth in assay [1] was 81.7%; in assay [2], 8.22% (active); in [3] it was 65.1%; in [20], 70.2%; in [4], 79.4%; in assay [5] it was 65.5%. The growth in assay [6] is 85.2%; in assay [7], 71.7%; in assay [8], -1.69% (active); in assay [10], 19.5%; in assay [12] it was 64.9%; in assay [13] it was 86%. Moreover, the growth was 50.7% in assay [14]; 60.9% in [15]; 78.4% in assay [16]; 74.6% in [17]; 74.9% in assay [19].

These data come from PubChem BioAssay (NCI).
